# Experimental data from ChEMBL document CHEMBL3988442, “University of Dundee, Small-Polar-MMV Screening Library” (2021).
# Target: T1, Aspartate--tRNA(Asp/Asn) ligase (Mycobacterium tuberculosis (strain ATCC 25618 / H37Rv)) (UniProt P9WFW3)
# T1 sequence (whole entry): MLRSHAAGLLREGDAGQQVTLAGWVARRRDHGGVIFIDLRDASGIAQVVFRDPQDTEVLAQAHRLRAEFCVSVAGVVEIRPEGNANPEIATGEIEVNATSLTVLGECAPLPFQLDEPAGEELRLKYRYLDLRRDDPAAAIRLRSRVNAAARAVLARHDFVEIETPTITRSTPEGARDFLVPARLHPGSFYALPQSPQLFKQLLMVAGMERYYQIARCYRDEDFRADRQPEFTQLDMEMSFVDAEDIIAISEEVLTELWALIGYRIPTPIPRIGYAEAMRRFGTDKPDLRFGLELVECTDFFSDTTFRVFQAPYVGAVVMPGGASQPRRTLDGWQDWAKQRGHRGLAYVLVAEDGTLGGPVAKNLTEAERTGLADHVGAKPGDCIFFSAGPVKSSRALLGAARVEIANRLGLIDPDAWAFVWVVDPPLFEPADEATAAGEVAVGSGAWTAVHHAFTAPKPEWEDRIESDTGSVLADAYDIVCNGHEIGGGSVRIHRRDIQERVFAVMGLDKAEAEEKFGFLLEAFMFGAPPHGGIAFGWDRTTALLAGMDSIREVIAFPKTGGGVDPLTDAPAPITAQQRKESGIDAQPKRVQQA
# Assay: Assay for Asp RNA synthetase-1 from Mycobacterium tuberculosis
# Assay type: functional
# Parameters: scale not given: in the data most compounds retested in dose-response had high values
# Details: 30 µM
row,SMILES,Percent Effect
1,CC(C)(C)n1cc(C(=O)N2CCCN(Cc3cccs3)CC2)cn1,-0.0333%
2,CC(C)Cc1noc(CN2CCN(CCO)CC2)n1,-3.95%
3,O=C(c1ncccn1)N1C[C@H]2CCC[C@@]2(COCC2CCOCC2)C1,-6.49%
4,Cc1ncsc1C(=O)NC1CCN(CC(=O)N(C)c2ccccc2)CC1,-3.57%
5,CCn1c(Cn2cncn2)nnc1C1CCN(C(=O)CCSC)CC1,1.37%
6,COCc1nc(C(=O)NS(=O)(=O)c2cc(F)ccc2F)cs1,-0.5%
7,Cc1ccc(CNCc2nnc3n2CC(C(F)(F)F)CC3)cc1 (centres undefined),-6.08%
8,O=C(Cc1ccc(F)cc1)N1CCCCC1c1ccn2ccnc2n1 (centres undefined),-3.71%
9,O=C(C1CCC1)N1CCN(Cc2ccsc2)[C@H]2CS(=O)(=O)C[C@H]21,-4.67%
10,CCc1nc2n(n1)CC(NCc1ncc(-c3ccccc3)o1)CC2 (centres undefined),0.562%
11,CNc1cc2c(nn1)CCN(C(=O)c1cccc3c1OCO3)C2,-7.31%
12,CNC(=O)[C@H]1C[C@H]2OCC[C@H]2N(Cc2ccc(C)o2)C1,-1.06%
13,Cc1nc(CN2CCN(C(=O)c3sccc3C3CC3)CC2)cs1,-4.27%
14,CCN1CCN(C(=O)NCCOc2ccc3c(c2)OCO3)CC1,-4.65%
15,Cc1noc(C(C)C)c1C(=O)NCC(c1ccsc1)N(C)C (centres undefined),3%
16,COc1cccc([C@@H]2CN(C(=O)c3ccc(C)cc3O)C[C@H]2C(=O)O)c1,1.74%
17,Cc1cc(C)c(OCC(=O)NS(=O)(=O)c2c(C)noc2C)c(C)c1,-3.08%
18,CC(NC(=O)CCCOc1ccccc1Cl)c1ccncc1 (centres undefined),5.49%
19,Cc1ncsc1C(=O)NC1CCN(CC(=O)N(C)C(C)(C)C#N)CC1,-2.42%
